# Laboratory results reported in PubChem BioAssay (NCI).
# The panel holds about 83,000 compounds, 20% with a hit somewhere; the sample as a whole holds those more often.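 96-well plates, one dose, 48 hours. Percent growth reported; active if below 10.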 Unmarked numbers belong to inactive results. The source made the active and inactive calls.
# Legend:
# Test in all cases: NCI-60 one-dose screen, 48 h (100 = growth as untreated, 0 = no growth, -100 = all killed)
# [1] = test system: DU-145 prostate; conditions: 10 µM unless noted
# [2] = test system: K-562 leukemia; conditions: 10 µM unless noted
# [3] = test system: MALME-3M melanoma; conditions: 10 µM unless noted
# [4] = test system: MDA-MB-231 breast; conditions: 10 µM unless noted
# [5] = test system: SF-268 CNS; conditions: 10 µM unless noted
# [6] = test system: SF-295 CNS; conditions: 10 µM unless noted
# [7] = test system: SF-539 CNS; conditions: 10 µM unless noted
# [8] = test system: UACC-257 melanoma; conditions: 10 µM unless noted
# [9] = test system: M14 melanoma; conditions: 10 µM unless noted
# [10] = test system: HCT-15 colon; conditions: 10 µM unless noted
# [11] = test system: HT29 colon; conditions: 10 µM unless noted
# [12] = test system: SNB-75 CNS; conditions: 10 µM unless noted
# [13] = test system: SNB-19 CNS; conditions: 10 µM unless noted
# [14] = test system: U251 CNS; conditions: 10 µM unless noted
# [15] = test system: PC-3 prostate; conditions: 10 µM unless noted
# [16] = test system: SK-MEL-5 melanoma; conditions: 10 µM unless noted
# [17] = test system: UACC-62 melanoma; conditions: 10 µM unless noted
# [18] = test system: LOX IMVI melanoma; conditions: 10 µM
# [19] = test system: SK-MEL-28 melanoma; conditions: 10 µM unless noted
# [20] = test system: RXF 393 renal; conditions: 10 µM unless noted
SMILES,growth [1],growth [2],growth [3],growth [4],growth [5],growth [6],growth [7],growth [8],growth [9],growth [10],growth [11],growth [12],growth [13],growth [14],growth [15],growth [16],growth [17],growth [18],growth [19],growth [20]
O=c1cc(-c2ccccc2)oc2cc(OCCCC[P+](c3ccccc3)(c3ccccc3)c3ccccc3)cc(O)c12,-94.8% (active),-24.1% (active),-88% (active),-32.2% (active),-59% (active),-96.1% (active),-95.7% (active),-91% (active),-70.1% (active),-94.2% (active),-65% (active),-80.7% (active),-44.5% (active),-57.4% (active),-87.3% (active),-98.4% (active),-59.5% (active),-90.1% (active),-98.4% (active),–
CC12CC[C@@H]3[C@]4(C)COC(c5cn[nH]c5-c5ccc(Cl)cc5)O[C@@H]4CC[C@@]3(C)[C@@H]1CC(C1=CCOC1=O)O2 (stereo partly drawn),61.6%,24.9%,58%,52.1%,60.3%,43.8%,51.2%,46.7%,30.9%,36.2%,22%,–,–,50%,19.4%,16.5%,33.4%,46.2%,39.2%,5.04% (active)
CCCCCCn1c(O)c(N=Nc2nc(-c3cc4ccccc4oc3=O)cs2)c2ccccc21,10.1%,29.8%,-72.1% (active),-65.6% (active),11%,47.8%,56.1%,46.3%,-4.72% (active),36.7%,-39.7% (active),81.4%,–,-57.5% (active),-2.73% (active),-64.8% (active),-2.7% (active),-63.9% (active),-39.3% (active),–
O=C(/C=C/Nc1ccc(Cl)cc1)c1ccc2c(c1)Nc1ccccc1S2,33.5%,49.2%,50.7%,26.8%,42.3%,23.4%,8% (active),74.5%,49.5%,67.1%,28.7%,–,–,31.5%,29.8%,71.3%,32%,–,65.9%,14.5%
Cc1ncsc1-c1ccc(CNC(=O)[C@@H]2C[C@@H](O)CN2C(=O)[C@@H](NC(=O)C2(F)CC2)C(C)(C)C)c(OCCOCCOCCOCCOc2nc(Nc3cc(S(C)(=O)=O)ccc3N[C@@H](c3cccc4c3OC(F)(F)O4)c3ncccc3Cl)nc(N3CCNCC3)n2)c1,69%,23.1%,41.4%,–,65.7%,101%,70.1%,94.4%,97.5%,99.4%,88.1%,63.2%,64.8%,65.8%,71.7%,65.4%,84.8%,–,89.2%,65.3%
N#Cc1ccc(/C=N/NC(=O)c2[nH]c3ccc(Br)cc3c2-c2ccccc2)o1,8.4% (active),2.28% (active),22%,–,17.7%,16%,-16.8% (active),13.6%,12.1%,8.65% (active),-15.3% (active),5.21% (active),34.5%,6.89% (active),13.1%,-65.5% (active),15.2%,–,27.4%,-2.8% (active)
O=c1[nH]n(C(=S)N/N=C/c2ccccc2Cl)c(=O)c2ccccc12,15.1%,4.54% (active),28.3%,–,28.5%,15.9%,-20.2% (active),37.2%,-41.9% (active),-41.3% (active),0.552% (active),52.1%,8.55% (active),-46.5% (active),22.6%,5.82% (active),-65.4% (active),–,-26.3% (active),-57.7% (active)
O=C(O)c1ccc(-c2ccc(/C=N/NC(=O)c3[nH]c4ccc(Br)cc4c3-c3ccccc3)s2)cc1,28.2%,22.5%,-8.14% (active),–,21.1%,-11.9% (active),1.96% (active),44.3%,28.2%,-34.6% (active),-7.12% (active),-11.3% (active),14.4%,14.5%,18.7%,-49.6% (active),-51.9% (active),–,11.9%,-24.4% (active)
Cc1cc(C)cc(C(=O)Nc2cccc(-c3cn(-c4ccc(S(N)(=O)=O)cc4)nn3)c2)c1,72.1%,19.1%,20.4%,–,16.6%,-36.6% (active),-84.3% (active),76.2%,73.4%,79%,80.4%,-7.62% (active),-27.9% (active),10.9%,83%,24.4%,12.2%,–,62.4%,-26.1% (active)
CN1CCc2c(sc3ncnc(N/N=C/c4ccc(Cl)cc4Cl)c23)C1,36.1%,-21.5% (active),-62.4% (active),–,35.8%,32.4%,-94.6% (active),-12.3% (active),-81.4% (active),10.2%,-88.4% (active),-50.4% (active),26.8%,2.63% (active),25.3%,-89.2% (active),-79.9% (active),–,-33.1% (active),-41.8% (active)
CSc1ccc(NC(=O)c2ccc3nn(/C(C#N)=C/c4ccccn4)nc3c2)cc1,-100% (active),-13.4% (active),-89.4% (active),–,-40% (active),-95.7% (active),-95% (active),-89.3% (active),-86% (active),-72.1% (active),-86.1% (active),35.1%,-75.7% (active),-79.9% (active),-73.7% (active),-92.8% (active),-96.3% (active),–,-98.4% (active),-94.9% (active)
O=C(O)c1ccc(-c2ccc(/C=N/NC(=O)c3[nH]c4ccc(Br)cc4c3-c3ccccc3)o2)cc1,38.8%,7.51% (active),34.6%,–,10.5%,6.58% (active),-36.9% (active),45.5%,0.786% (active),7.24% (active),34.5%,-8.96% (active),13%,1.17% (active),20.8%,-9.61% (active),18%,–,31.1%,-1.82% (active)
Cc1ccc2c(N)c(C(=O)Nc3ccc(OC(F)(F)F)cc3)sc2n1,82.1%,9.66% (active),75.3%,–,98.9%,42.9%,36.5%,70%,82.9%,61%,75.2%,91.8%,79.5%,84.6%,58.4%,26%,61.2%,–,85.5%,86.3%
COc1ccc2nc(Nc3cccc(NC(=O)c4ccc(CN5CCCN(C)CC5)c(C(F)(F)F)c4)c3)ccc2c1,-54.2% (active),-18.6% (active),-58.3% (active),–,-9.02% (active),-53.9% (active),-56.2% (active),-34% (active),-49.4% (active),-64.7% (active),-69.7% (active),-35.3% (active),-76.4% (active),1.47% (active),-57% (active),-69.2% (active),-61.1% (active),–,-74.9% (active),-82.9% (active)
CCOC(=O)C1=C(N)N(c2ccccc2)C2=C(C(=O)CC(C)(C)C2)C1c1ccc(Cl)cc1Cl (stereo not drawn),46%,13%,27.9%,–,52.1%,23.6%,33.3%,35%,41.3%,14%,35%,41.2%,28.1%,27.6%,9.99% (active),-1.66% (active),27.2%,–,51.3%,21.2%
O=C(/C=C/c1ccc(-c2ccccc2)cc1)c1nc2ccccc2n1Cc1ccc(F)cc1,54.4%,21.7%,0% (active),–,62.4%,40.4%,-15.9% (active),49.5%,39.6%,22.8%,9.19% (active),49.2%,44.6%,32.5%,47.6%,47.9%,38.2%,–,28.4%,13.6%
